A short description of assay [1]: AP1 Signaling Pathway (AID 357; active = well fitted curve in either direction with a large enough effect, not every such curve was filed as active; also: % is scaled to controls: 0 for no effect and ±100 for the full control effect). As to conditions: ME-180 AP-1-bla reporter, EGF-induced, beta-lactamase ratio, 5 h; at 38 µM (top of the series). Put shortly: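 AP-1-bla ME-180 cells with beta-lactamase reporter under AP-1 response element, stimulated with EC50 EGF; compounds titrated, 5 hours at 37 degrees Celsius. CCF4 read at 460/530 nm ratio; positive and negative modulators judged by AC50.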

Assay [2] deals with Cytochrome P450 1A2 (Homo sapiens) (UniProt P05177). Description: p450-cyp1a2 (AID 410; calls by dose curve; also: potency is read from the fitted curve at half-maximal effect). In a few lines:
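20nM CYP1A2 with 100uM Luciferin-ME (at Km) in 100mM KPO4; compound preincubated 10 min, NADPH regeneration added, 60 min at room temperature. Luciferin quantified by luminescence after detection reagent; normalized to 57 uM furafylline.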

Assay [3] can be described thus: NFAT Signaling Pathway (AID 444; active = well fitted curve in either direction with a large enough effect, not every such curve was filed as active;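 also: carbachol stimulus at about its EC50 of 1 µM final; % is scaled to controls: 0 for no effect and ±100 for the full control effect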). As to conditions: Jurkat NFAT-bla M1, carbachol, beta-lactamase ratio, 5 h; at 38 µM (top of the series). Put shortly: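 Jurkat cells carrying an NFAT-driven β-lactamase reporter and co-transfected muscarinic M1 receptor were treated with compound plus carbachol (1 uM final, an EC50 level) for 5 h at 37 °C. CCF4 loading followed for 1 h at RT; 460/530 nm ratio gave %activity.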

A short description of assay [4]: Stat Signaling Pathway (AID 446; active = well fitted curve in either direction with a large enough effect, not every such curve was filed as active;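 also: ME-180 cervical cancer cells given 40 pM IL-6 alongside compound; SIE-controlled beta-lactamase reporter measured as 460/530 nm FRET emission ratio; % is scaled to controls: 0 for no effect and ±100 for the full control effect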). As to conditions: ME-180 SIE beta-lactamase reporter, IL-6 stimulated, 5 h; at 38 µM (top of the series). In a few lines: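 ME-180 cells carrying a SIE-driven beta-lactamase reporter are stimulated with 40 pM IL-6 for 5 h at 37C in the presence of compound. The 460/530 nm FRET substrate ratio is read after 2.5 h at RT. Data are normalised to 300 pM IL-6 and to 125 nM JAK inhibitor controls.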

Assay [5] deals with Glucocorticoid receptor (Homo sapiens) (UniProt P04150). In words: GR-GFP Redistribution (AID 450;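 active = compounds whose dose series gives a full or clear partial fitted curve of increased nuclear translocation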; also: potency is read from the fitted curve at half-maximal effect). The following applies: U2OS GR-GFP nuclear translocation, laser cytometry, 2 h.
Sequence of Glucocorticoid receptor (Homo sapiens) (P04150 whole entry, looked up, the tested form may be a part): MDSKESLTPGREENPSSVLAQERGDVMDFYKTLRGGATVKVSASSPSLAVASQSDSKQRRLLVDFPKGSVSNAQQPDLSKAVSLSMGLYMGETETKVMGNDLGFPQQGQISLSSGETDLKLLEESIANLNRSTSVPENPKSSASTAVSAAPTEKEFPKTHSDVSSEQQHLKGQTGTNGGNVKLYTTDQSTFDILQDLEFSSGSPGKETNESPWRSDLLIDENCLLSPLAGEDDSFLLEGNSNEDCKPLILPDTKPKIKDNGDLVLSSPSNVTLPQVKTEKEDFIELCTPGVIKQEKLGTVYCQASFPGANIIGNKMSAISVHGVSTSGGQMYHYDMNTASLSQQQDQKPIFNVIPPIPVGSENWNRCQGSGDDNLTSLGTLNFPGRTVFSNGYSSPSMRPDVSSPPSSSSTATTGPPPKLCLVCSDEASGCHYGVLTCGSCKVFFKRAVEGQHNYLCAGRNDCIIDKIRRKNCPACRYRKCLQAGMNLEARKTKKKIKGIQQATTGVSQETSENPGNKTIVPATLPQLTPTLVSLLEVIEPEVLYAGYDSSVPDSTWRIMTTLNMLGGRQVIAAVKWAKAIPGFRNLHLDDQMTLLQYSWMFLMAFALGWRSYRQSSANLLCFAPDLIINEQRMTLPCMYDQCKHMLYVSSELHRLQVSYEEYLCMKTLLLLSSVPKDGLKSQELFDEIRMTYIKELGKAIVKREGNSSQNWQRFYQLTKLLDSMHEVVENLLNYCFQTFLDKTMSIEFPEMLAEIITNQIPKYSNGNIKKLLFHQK
Assay [6] shares this target. Description: GR-EFC Redistribution (AID 451; calls by dose curve; also: potency is read from the fitted curve at half-maximal effect). As to conditions: CHO-K1 GR-EFC translocation, beta-gal luminescence, 2 h. Put shortly: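 CHO-K1 cells stably expressing nuclear-localized β-gal enzyme acceptor and GR fused C-terminally to the enzyme donor fragment; ligand-driven nuclear translocation restores β-gal by complementation. Compounds titrated up to 46 uM final, 2 h at 37 °C; luminescence read.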

Assay [7] deals with Mitogen-activated protein kinase 10 (Mus musculus) (UniProt Q61831). In words: JNK3 AlphaScreen Assay (AID 530; active = well fitted curve in either direction with a large enough effect, not every such curve was filed as active;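 also: kinase came from lysate of stimulated human HepG2 cells; signal reports phosphorylation of biotinylated GST-cJun 1-79 at Ser73 with 10 µM ATP; % is scaled to controls: 0 for no effect and ±100 for the full control effect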). In a few lines: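 Inhibitors reduce antibody binding to phosphorylated biotin-cJun, lowering AlphaScreen luminescence. Lysates from HepG2 cells pre-activated by IL-1beta plus TNF-alpha supplied JNK3; compounds were titrated.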
(In general: Bead proximity is the source of the signal in Alpha formats.)

In assay [8] the target is 3',5'-cyclic-AMP phosphodiesterase 4B (Homo sapiens) (UniProt Q07343). In words: qHTS Assay for Inhibitors of PDE-IV (AID 607; active = well fitted activation curve with a large enough effect in the main read-out, with a control signal flat, not every such curve was filed as active; also: % of control where 0% means no effect). Put shortly: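 HEK293 ACTOne cells with CNG channel (1000/well), endogenous PDE4; membrane potential dye, compounds up to 22.9 uM final. Fluorescence Ex 535/Em 590; RO 20-1724 (100 uM final) as reference.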
Sequence of 3',5'-cyclic-AMP phosphodiesterase 4B (Homo sapiens) (Q07343 whole entry, looked up): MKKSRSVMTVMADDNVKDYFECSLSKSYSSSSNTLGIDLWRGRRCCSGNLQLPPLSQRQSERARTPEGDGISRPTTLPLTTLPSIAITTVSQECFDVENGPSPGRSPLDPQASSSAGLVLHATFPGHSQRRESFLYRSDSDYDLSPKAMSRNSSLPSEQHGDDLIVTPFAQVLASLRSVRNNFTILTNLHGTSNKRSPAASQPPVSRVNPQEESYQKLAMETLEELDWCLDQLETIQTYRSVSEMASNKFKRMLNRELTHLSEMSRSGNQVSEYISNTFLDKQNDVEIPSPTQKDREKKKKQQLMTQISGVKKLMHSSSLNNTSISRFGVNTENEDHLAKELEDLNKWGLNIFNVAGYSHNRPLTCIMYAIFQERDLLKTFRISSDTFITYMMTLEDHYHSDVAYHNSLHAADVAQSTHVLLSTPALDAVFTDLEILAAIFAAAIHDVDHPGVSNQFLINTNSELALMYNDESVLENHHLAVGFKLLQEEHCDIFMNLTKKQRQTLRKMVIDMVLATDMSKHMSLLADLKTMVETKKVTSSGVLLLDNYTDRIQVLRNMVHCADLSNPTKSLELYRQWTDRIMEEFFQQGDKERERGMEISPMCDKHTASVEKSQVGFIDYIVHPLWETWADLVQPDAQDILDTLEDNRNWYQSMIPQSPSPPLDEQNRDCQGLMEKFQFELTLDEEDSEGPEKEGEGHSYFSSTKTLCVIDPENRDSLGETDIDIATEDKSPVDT
(Quantitative high-throughput screening tests each substance at several concentrations.)

Assay [9] concerns the target Guanine nucleotide-binding protein G(i) subunit alpha-1 (Homo sapiens) (UniProt P63096). Description: qHTS Assay for Inhibitors of RGS12 GoLoco Motif Activity (Green Fluorophore) (AID 879).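 Also: 0% = labeled peptide with Gαi1 and full inhibition = labeled peptide alone without protein; negative values mean loss of peptide binding seen as reduced polarization.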 Put shortly: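 Fluorescence polarization assay: 50 nM Gαi1 with 10 nM FITC-labeled RGS12 GoLoco peptide in 10 mM Tris pH 7.5, 150 mM NaCl, 0.1 mM GDP, 0.05% NP40, 10 min at room temperature with compound.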

Assay [10] addresses Cytochrome P450 3A4 (Homo sapiens) (UniProt P08684). Description: qHTS Assay for Activators of Cytochrome P450 3A4 (AID 885). Also: nearly all actives have a fitted effect of over 65% in size. Put shortly: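 Human CYP3A4 (20 nM) with Luciferin-PPXE at 25 uM (its KM) in 200 mM KPO4; 10 min compound preincubation, then NADPH regeneration and 60 min reaction at RT. Luciferin read by luminescence; normalized to 57 uM ketoconazole full inhibition.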

Assay [11] deals with Muscarinic acetylcholine receptor M1 (Rattus norvegicus) (UniProt P08482). Description: qHTS Assay for Antagonists of Acetylcholine Muscarinic M1 Receptor: Kinetic Measurement of Intracellular Calcium Response (AID 943). Also: nearly all actives have a fitted effect of over 75% in size. In a few lines: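 CHO cells expressing rat M1 receptor, Fluo-4 loaded, preincubated 10 min with compound, then stimulated with EC80 carbachol (100 nM final). Kinetic calcium fluorescence over 4 min; response taken as peak over basal signal.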
Sequence of Muscarinic acetylcholine receptor M1 (Rattus norvegicus) (P08482 whole entry, looked up): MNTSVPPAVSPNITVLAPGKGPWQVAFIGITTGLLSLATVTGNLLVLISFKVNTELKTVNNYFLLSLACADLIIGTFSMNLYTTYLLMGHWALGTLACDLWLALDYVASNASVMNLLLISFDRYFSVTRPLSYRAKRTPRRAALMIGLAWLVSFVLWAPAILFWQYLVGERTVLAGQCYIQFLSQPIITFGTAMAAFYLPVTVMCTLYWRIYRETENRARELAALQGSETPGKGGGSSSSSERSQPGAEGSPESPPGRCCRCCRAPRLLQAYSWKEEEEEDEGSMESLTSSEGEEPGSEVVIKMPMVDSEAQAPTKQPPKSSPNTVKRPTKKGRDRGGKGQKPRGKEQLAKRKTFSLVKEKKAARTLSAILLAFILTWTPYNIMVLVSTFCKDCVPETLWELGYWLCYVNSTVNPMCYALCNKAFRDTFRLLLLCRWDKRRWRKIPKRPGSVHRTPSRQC

The target is the same in assay [12]. Description: qHTS Assay for Antagonists of Acetylcholine Muscarinic M1 Receptor: Measurement of IP-One Response (AID 944). Also: nearly all actives have a fitted effect of over 75% in size. In a few lines: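 CHO cells stably expressing rat M1, pretreated 10 min with compound, then stimulated 30 min with carbachol at EC80 (200 nM) in LiCl-containing buffer pH 7.4; IP1 accumulation read by HTRF competition (665/620 nm).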
The target in assay [13] is Pyruvate kinase (Leishmania mexicana) (UniProt Q27686). In words: qHTS Validation Assay for Inhibitors of Leishmania Mexicana Pyruvate Kinase (AID 945).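 Also: 0% = DMSO only neutral control wells.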 Put shortly: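 Purified LmPYK (E451W mutant, 0.2 nM) was incubated 1 h at room temperature with 0.5 mM PEP and 0.1 mM ADP in 50 mM imidazole pH 7.2, 50 mM KCl, 7 mM MgCl2; ATP formed was read by PKLight luminescence, normalized to DMSO wells.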
Sequence of Pyruvate kinase (Leishmania mexicana) (Q27686 2-499 E452W): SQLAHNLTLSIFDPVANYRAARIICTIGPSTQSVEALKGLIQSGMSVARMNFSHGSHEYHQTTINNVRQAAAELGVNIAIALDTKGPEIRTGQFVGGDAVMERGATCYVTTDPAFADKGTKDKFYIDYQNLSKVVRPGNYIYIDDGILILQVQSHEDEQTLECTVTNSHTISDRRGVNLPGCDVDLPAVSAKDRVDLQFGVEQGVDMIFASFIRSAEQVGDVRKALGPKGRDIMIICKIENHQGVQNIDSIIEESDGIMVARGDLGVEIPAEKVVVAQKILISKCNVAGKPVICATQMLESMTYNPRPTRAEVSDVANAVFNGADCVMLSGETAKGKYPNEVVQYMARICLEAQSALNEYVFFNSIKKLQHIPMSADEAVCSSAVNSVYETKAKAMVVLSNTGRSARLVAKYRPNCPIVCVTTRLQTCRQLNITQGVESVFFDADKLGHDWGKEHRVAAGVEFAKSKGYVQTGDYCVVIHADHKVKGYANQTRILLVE

Assay [14] concerns the target Pyruvate kinase PKM (Homo sapiens) (UniProt P14618). In words: qHTS Assay for Activators of Human Muscle Pyruvate Kinase (AID 954; active = well fitted curve in the direction sought with a large enough effect, not every such curve was filed as active;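 also: 0% = uninhibited enzyme and -100% = no enzyme or full thiadiazolimine inhibition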). Put shortly:
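Purified human PKM2 (0.1 nM) with 0.5 mM PEP (Km) and 0.1 mM ADP in 50 mM imidazole pH 7.2, KCl, MgCl2, 1 h at room temperature; ATP formed read by coupled luciferase luminescence. Normalized to no-enzyme/110 uM thiadiazolimine inhibition; 0.3 nM enzyme column for activation.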

The target of assay [15] is Alpha-galactosidase A (Homo sapiens) (UniProt P06280). In words: Counterscreen for Glucocerebrosidase Inhibitors: qHTS Assay for Human alpha-Galactosidase at pH 4.5 (AID 992). Also: 0% is about no effect. Put shortly:
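Human enzyme (2 nM) with 80 uM 4-methylumbelliferyl alpha-D-galactopyranoside in 50 mM citric acid, 0.005% Tween-20, pH 4.5, 20 min at room temperature. Compounds 0.7 nM–77 uM; fluorescence Ex 365/Em 440 after pH 10 stop; AC50 from Hill fits.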
(Counterscreens check selectivity or assay interference.)

Assay [16] deals with alpha-glucosidase (Oryza sativa, rice) (UniProt Q653V4). Description: Counterscreen for Glucocerebrosidase Inhibitors: qHTS Assay for Rice alpha-Glucosidase at pH 5.0 (AID 997).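 Also: 0% = full activity with enzyme and -100% = basal without enzyme.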 In a few lines:
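Rice alpha-glucosidase (4 nM final) with 400 uM 4-methylumbelliferyl-alpha-D-glucopyranoside in citrate buffer pH 5.0, 20 min at room temperature, stopped at pH 10; fluorescence 365/440 nm, compounds 0.7 nM–77 uM, AC50 from Hill fits.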

A short description of assay [17]: Validation of Assay for Modulators of Lamin A Splicing (AID 1459; active = well fitted curve in the direction sought with a large enough effect in the signal ratio; the % refers to the signal ratio;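 also: cells exposed to compound for two days before reading; 0% is about no effect; ratio rise marks activators and ratio drop marks inhibitors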). In a few lines:
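HeLa S3 lamin A-EGFP/DsRed2 stable clone, 600 cells/well, Opti-MEM 2% FBS; compounds by pin tool; 48 hrs, 37 °C/5% CO2; Acumen 488 nm scan, objects 10-100 um; GFP/RFP intensity ratio.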

Assay [18] is described as follows: qHTS Assay for Lipid Storage Modulators (AID 1519; calls by dose curve). As to conditions: Drosophila S3 cells, BODIPY lipid droplet/cell ratio, laser cytometry, cells loaded with oleic acid. In a few lines: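 Cells seeded at 5,000 per well were treated with compounds over a concentration series and loaded with oleic acid (400 uM, as added). Lipid droplet fluorescence (488 nm excitation, 500-530 nm channel) was read by laser-scanning cytometry and normalized to 20 uM Triacsin C.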

SMILES strings stand for the structures. Inconclusive results are not listed. Active and inactive are the calls of the source. Unless noted, calls follow the shape of the dose curve; as a rule, active = well fitted curve in the direction sought with a large enough effect; inconclusive = small, poorly fitted or top-dose-only effect, or another doubt; inactive = no such curve, though single readings can be large; an effect the other way counts as inactive or inconclusive.

Sequence of Cytochrome P450 3A4 (Homo sapiens) (P08684 whole entry, looked up): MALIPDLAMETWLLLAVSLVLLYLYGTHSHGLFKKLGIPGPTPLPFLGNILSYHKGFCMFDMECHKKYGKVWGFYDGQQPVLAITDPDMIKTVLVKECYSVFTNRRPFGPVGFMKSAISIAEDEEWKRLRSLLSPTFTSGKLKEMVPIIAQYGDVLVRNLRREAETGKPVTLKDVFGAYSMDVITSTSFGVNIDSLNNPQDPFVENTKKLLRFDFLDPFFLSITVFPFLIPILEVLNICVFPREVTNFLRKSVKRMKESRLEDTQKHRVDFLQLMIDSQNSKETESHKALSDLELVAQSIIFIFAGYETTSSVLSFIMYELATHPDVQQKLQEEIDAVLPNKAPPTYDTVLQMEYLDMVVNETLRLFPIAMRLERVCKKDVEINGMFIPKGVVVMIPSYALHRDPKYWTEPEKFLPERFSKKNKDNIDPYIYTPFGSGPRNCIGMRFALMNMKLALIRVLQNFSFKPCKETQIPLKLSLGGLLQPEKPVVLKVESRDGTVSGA
Sequence of Pyruvate kinase PKM (Homo sapiens) (P14618 whole entry, looked up): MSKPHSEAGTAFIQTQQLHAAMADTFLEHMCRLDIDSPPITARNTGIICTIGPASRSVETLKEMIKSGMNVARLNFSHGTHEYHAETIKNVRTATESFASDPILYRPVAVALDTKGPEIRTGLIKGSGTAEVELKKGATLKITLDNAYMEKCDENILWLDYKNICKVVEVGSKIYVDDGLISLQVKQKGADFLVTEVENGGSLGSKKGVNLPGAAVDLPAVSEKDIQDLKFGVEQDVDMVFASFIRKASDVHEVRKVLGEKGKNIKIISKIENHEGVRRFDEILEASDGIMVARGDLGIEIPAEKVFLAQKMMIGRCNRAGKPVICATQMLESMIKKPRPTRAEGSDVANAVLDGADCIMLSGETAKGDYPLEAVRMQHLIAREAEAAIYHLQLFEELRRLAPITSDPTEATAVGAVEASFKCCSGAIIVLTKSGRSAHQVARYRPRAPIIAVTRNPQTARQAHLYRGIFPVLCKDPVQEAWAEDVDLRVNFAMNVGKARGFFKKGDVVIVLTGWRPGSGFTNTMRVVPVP
Sequence of Cytochrome P450 1A2 (Homo sapiens) (P05177 whole entry, looked up): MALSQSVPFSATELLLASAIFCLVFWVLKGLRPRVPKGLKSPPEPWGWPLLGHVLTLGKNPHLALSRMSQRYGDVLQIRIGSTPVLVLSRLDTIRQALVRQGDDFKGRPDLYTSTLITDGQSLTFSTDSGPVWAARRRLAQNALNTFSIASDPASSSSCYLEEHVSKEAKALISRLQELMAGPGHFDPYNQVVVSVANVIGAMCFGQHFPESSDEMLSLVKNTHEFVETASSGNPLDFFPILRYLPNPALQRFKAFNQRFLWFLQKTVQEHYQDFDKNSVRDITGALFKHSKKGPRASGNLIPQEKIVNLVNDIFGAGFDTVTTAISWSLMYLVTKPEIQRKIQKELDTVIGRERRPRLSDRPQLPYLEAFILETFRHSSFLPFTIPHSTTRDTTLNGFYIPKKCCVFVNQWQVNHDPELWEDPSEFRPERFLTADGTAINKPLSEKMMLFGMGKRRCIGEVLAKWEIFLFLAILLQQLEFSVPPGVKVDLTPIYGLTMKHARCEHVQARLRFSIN
Sequence of Alpha-galactosidase A (Homo sapiens) (P06280 whole entry, looked up): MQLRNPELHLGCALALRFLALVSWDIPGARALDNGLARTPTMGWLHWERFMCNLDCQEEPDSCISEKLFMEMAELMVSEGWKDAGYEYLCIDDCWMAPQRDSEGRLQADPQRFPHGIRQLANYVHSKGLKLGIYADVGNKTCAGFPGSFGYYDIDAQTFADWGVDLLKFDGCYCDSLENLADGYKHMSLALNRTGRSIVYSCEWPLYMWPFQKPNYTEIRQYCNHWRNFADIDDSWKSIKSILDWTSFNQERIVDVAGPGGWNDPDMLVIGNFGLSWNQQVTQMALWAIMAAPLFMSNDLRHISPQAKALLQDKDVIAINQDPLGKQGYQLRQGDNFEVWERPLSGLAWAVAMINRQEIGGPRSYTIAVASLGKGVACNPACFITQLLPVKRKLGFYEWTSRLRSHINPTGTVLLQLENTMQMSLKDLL
Sequence of Guanine nucleotide-binding protein G(i) subunit alpha-1 (Homo sapiens) (P63096 whole entry, looked up): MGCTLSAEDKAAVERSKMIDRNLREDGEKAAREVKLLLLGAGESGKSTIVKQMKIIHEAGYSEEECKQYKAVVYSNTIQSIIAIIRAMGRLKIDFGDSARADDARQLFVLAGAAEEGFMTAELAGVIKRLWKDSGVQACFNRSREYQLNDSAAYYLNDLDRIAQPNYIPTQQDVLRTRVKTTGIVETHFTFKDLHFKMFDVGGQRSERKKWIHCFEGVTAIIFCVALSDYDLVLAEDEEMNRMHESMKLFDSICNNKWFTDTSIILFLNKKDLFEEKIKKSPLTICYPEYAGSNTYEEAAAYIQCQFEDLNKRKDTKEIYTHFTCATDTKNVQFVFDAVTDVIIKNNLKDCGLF

As to `Cn1cnc2c(NC3CCCC3)ncnc21`, the values for the activity change, negative = inhibition in assay [1], in assay [3] and in assay [18] (at 57.5 µM (top of the series)) were -18% (inactive), -0.777% (inactive) and -0.311% (inactive), respectively. Moreover, the Potency is 12.6 µM (active) in assay [2], > 46 µM (inactive) in assay [5] and > 46 µM (inactive) in assay [6]. Besides, the activity, negative = inhibition in assay [4] is 11.1% (inactive). The Potency result in [7], in assay [8], in assay [10], in assay [11], in assay [12] and in [13] was “inactive” each time. The call in assay [9], in assay [14], in assay [15], in assay [16] and in assay [17] was inactive. Moreover, the max response in assay [18] (measured here: cell count channel max response) is -17.7%.

For the origin of these results see PubChem BioAssay (NCATS).
